Assay outcomes as filed in PubChem BioAssay.
Compounds with a hit are over-represented: about 14% of the library has one in this group of screens.
Pf growth 96h – P. falciparum growth inhibition at 96 hour, primary screen for plastid delayed-death inhibitors; P. falciparum luciferase reporter growth, 96 h; Potency, µM (series often up to 28.7 µM), for the others: at the highest dose activity change, negative = inhibition, hits mostly inhibitors; 320,000 tested, 6.9% active; AID 504834; note: potency is the fitted concentration of half-maximal effect
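Plates of compound plus infected erythrocytes (2% hematocrit, 0.05% parasitemia final) incubate 96 hours, 37 C, 5% CO2. Detection reagent added; reduced luminescence from the parasites' luciferase reporter flags inhibition.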
Pf growth 48h – P. falciparum growth inhibition at 48 hours (one generation) | Potency, µM (highest dose often 28.7 µM), inactives show at the highest dose activity change, negative = inhibition, most hits filed as inhibitors | AID 504832 | 310,000 tested, 5.9% active | P. falciparum luciferase growth in erythrocytes, 48 h; note: potency is the fitted concentration of half-maximal effect
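First compound was added to culture medium, then infected red cells at 0.1% parasitemia and 2% hematocrit (final). After incubation at 37 C under 5% CO2, luciferase detection reagent was dispensed and light output recorded.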
HCMV inh – human cytomegalovirus inhibition; HFF cells, HCMV-luciferase reporter, 72 h; active compounds read low; activity change, negative = inhibition, % at 57.5 µM; 410,000 tested, 4.5% active; in the data active = activity change below about -60%; inconclusive = no clear call, values can overlap the other calls; inactive = above about -39%
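HFF cells seeded 16 h at 37C, treated with compounds, infected with luciferase-reporter HCMV at MOI 1 PFU/cell; luciferase read at 72 h post infection, normalized to buffer-only and Salinomycin controls.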
MARV entry inh – inhibitors of Marburg virus binding or cell entry. Potency, µM (highest dose often 37.8 µM), for the others: top-dose activity change, negative = inhibition, actives largely listed as inhibitors. Marburg virus pseudotyped entry inhibition, cell reporter. 300,000 tested, 1.8% active; calls by dose curve; tested in HEK293 cells; note: potency is the fitted concentration of half-maximal effect
Lassa entry inh – Lassa virus entry inhibition; Lassa virus pseudotype entry inhibition, cell reporter; AID 540256; Potency, µM (top dose mostly 37.9 µM), for inactives: at the highest dose activity change, negative = inhibition, usual class: inhibitors; 300,000 tested, 1.2% active; calls by dose curve; tested in HEK293 cells; note: potency is the fitted concentration of half-maximal effect; nearly all actives have a fitted effect of over 50% in size
HCV inh – inhibitors of hepatitis C virus infection; 340,000 tested, 3.4% active; Huh7.5.1 HCVcc-Cre infection, luciferase reporter, 44 h; Potency, µM (series often up to 41.8 µM), for inactives: at the highest dose activity change, negative = inhibition, actives largely listed as inhibitors; note: potency is the fitted concentration of half-maximal effect
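After 44 h co-culture of compound, cells and HCVcc-Cre (~0.5 moi), substrate is added for 15 min at room temperature and luciferase measured over 15 sec. Cells were seeded at 1,000/well and pre-cultured 4 h.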
The depositor's hits bear a star; ? = inconclusive; nt = no result shown; [ ] = remark or other dose. Unless noted, calls come from the whole dose curve; as a rule, active = well fitted inhibition curve with a large enough effect; inconclusive = small, poorly fitted or top-dose-only effect, or another doubt; inactive = no such curve, though single readings can be large or run the other way. % is set by controls: 0 for no effect and ±100 for the full control effect.

SMILES	Pf growth 96h	Pf growth 48h	HCMV inh	MARV entry inh	Lassa entry inh	HCV inh
CCCCc1ccc(NC(=O)CSc2nc(=O)n(CCN(CC)CC)c3c2CCC3)cc1	?	?	9.2	?	?	?
COc1ccc(-c2oc3ncn4nc(COc5ccccc5C)nc4c3c2-c2ccc(OC)cc2)cc1	nt	nt	6.3	nt	4.7%[46.1 µM]	nt
COc1ccc(NC(=O)C2(C)Cc3c(-c4ccc5c(c4)OCO5)ccnc3O2)cc1OC (stereo not drawn)	nt	nt	-19.0	nt	nt	nt
COc1ccc(CNC(=O)C(C)N(Cc2ccccc2OC)C(=O)c2snc(C(N)=O)c2N)cc1 (stereo not drawn)	20.6%	?	-7.1	-14.8%[46.1 µM]	nt	10µM*
O=S(=O)(Nc1cccc(-c2ccc(N3CCCCC3)nn2)c1)c1ccc(F)cc1F	nt	nt	56.3	nt	1.6%[46.1 µM]	nt
Cc1ccc(OCC(=O)Nc2cccc(-c3nc4ccccc4o3)c2C)cc1C	nt	nt	-60.1*	5.5%[46.1 µM]	-11.3%[46.1 µM]	nt
Cc1cc(N)ccc1N1CCCC1	0.415µM*	0.465µM*	nt	-17.0%	4.1%	-9.0%
COc1ccc(Nc2nc(NCc3ccco3)nc(N/N=C/c3ccccc3F)n2)cc1	15.0%	?	-18.4	?	-9.2%	?
COC1=CC(=O)[C@]2(C=C1OC)OC[C@@H]1Oc3c(ccc4c3C=CC(C)(C)O4)C(=O)[C@@H]12	nt	nt	-93.0*	nt	nt	-27.9%
COc1ccc(C(=O)Nc2ccc(Nc3ccccc3)cc2)cc1[N+](=O)[O-]	-6.7%	9.9%	-18.4	nt	nt	11.2µM*
COc1ccc(C(=O)N2CCN(c3nc4cc(C)ccc4cc3C#N)CC2)c(OC)c1	-2.5%	2.08µM*	-20.9	?	?	?
COc1ccc2[nH]c(C)c(CCNCc3cc(OC)c(OC)c(OC)c3)c2c1	51.5%	?	4.7	-29.7%[46.1 µM]	-27.9%	?
COC(=O)c1sc(N2C(=O)c3oc4cc(C)c(C)cc4c(=O)c3C2c2ccccc2F)nc1C (stereo not drawn)	nt	nt	-1.1	?	1.0%[46.1 µM]	nt
O=C(NCc1ccccc1)C1CCC(=O)N(CCN2CCOCC2)C1 (stereo not drawn)	-8.6%	20.8%	0.0	nt	nt	14.9%
O=C(COC(=O)c1ccc(O)cc1O)NC12CC3CC(CC(C3)C1)C2	-6.6%	?	7.2	nt	nt	12.6µM*
O=[N+]([O-])c1cccc(S(=O)(=O)Nc2cccc(-c3ccc(N4CCOCC4)nn3)c2)c1	?	?	-27.0	-3.3%	?	4.4%
CCN1CCCC1CNC(=O)C1=C(OC)CC(N(C)C)=C(NC(C)=O)C1 (stereo not drawn)	nt	nt	nt	-21.2%	nt	nt
CCCCCN(C(=O)CCC(=O)OCc1ccc(C(C)C)cc1)c1c(N)n(CCCC)c(=O)[nH]c1=O	10.4µM*	35.5%	-10.3	?	?	-20.2%
CCC(CO)NCc1ccc(Br)cc1 (stereo not drawn)	-0.5%	9.1%	?	nt	nt	-3.7%
O=C(NCc1ccccc1)c1noc2c1CCCCC2	9.28µM*	154.1%	22.6	?	54.8%[14.3 µM]	nt
CN(C)c1ccc(C(C(=O)NCc2ccccc2)N(Cc2cccnc2)C(=O)c2snc(C(N)=O)c2N)cc1 (stereo not drawn)	13.1µM*	?	-0.8	?	?	-15.3%
c1ccc(OCCN2CCN(C(c3ccccc3)c3ccccc3)CC2)cc1	0.6%	?	9.4	nt	nt	11.2µM*
Cc1cc(/C=C2\C(=N)N3N=C(C(C)C)SC3=NC2=O)c(C)n1-c1ccccc1	11.7µM*	-1.5%	-23.6	-7.0%[46.1 µM]	21.2%[46.1 µM]	-13.2%
C[C@H]1CN([C@@H](C)CO)S(=O)(=O)c2ccc(Br)cc2O[C@H]1CN(C)S(=O)(=O)c1ccccc1	nt	nt	-14.0	nt	nt	nt
O=C(Nc1ccc2c(c1)OCO2)c1cc(-c2ccc(Br)cc2)on1	nt	nt	15.7	5.7%[46.1 µM]	4.4%[46.1 µM]	nt
SMILES	Pf growth 96h	Pf growth 48h	HCMV inh	MARV entry inh	Lassa entry inh	HCV inh
O=C1NC(=O)c2c(Br)c(Br)c(Br)c(Br)c21	nt	nt	-21.9	5.8%[46.1 µM]	11.7%[46.1 µM]	13.1%
COc1ccccc1CNc1nc2cc(-c3ccsc3)sc2c(=O)n1C	nt	nt	5.6	nt	nt	nt
O=C1OCC2=C1C(c1ccc3c(c1)OCO3)c1cc3c(cc1O2)OCO3 (stereo not drawn)	nt	nt	-23.0	-22.4%	?	?
CC1(C)CC(NC(=O)Nc2ccc([N+](=O)[O-])cc2)CC(C)(C)N1	-12.0%	-28.3%	-20.3	0.2%[46.1 µM]	5.4%	-15.1%
CCN(C(=O)CSc1nnc(Cn2nnc3ccccc32)o1)c1nc(C)cs1	9.28µM*	-2.4%	-21.7	-13.0%	7.7%	-0.5%
CCCC(=O)NCC1(N(C)C)CCCCC1	nt	nt	18.8	34.6%[46.1 µM]	?	nt
Cc1nc(N2CCN(c3ccccn3)CC2)c2c(C)c(C(=O)Nc3c(F)cc(F)cc3Br)sc2n1	28.4%	11.7µM*	?	nt	nt	12.6µM*
CC1CCN(c2ccc(-c3cccc(NS(=O)(=O)c4ccc(F)cc4F)c3)nn2)CC1	nt	nt	-99.8*	nt	9.1%[46.1 µM]	nt
Cc1ccc(C(=O)NC(=S)Nc2ccc(NC(=O)c3cccs3)cc2)cc1[N+](=O)[O-]	9.28µM*	-0.9%	-78.3*	-20.2%	5.4%	-10.1%
COC(=O)C1=C(c2ccc(-c3ccccc3)c(F)c2)C[C@@H]2CC[C@H]1N2C(=O)NCc1cc(C)oc1C(F)(F)F	?	2.33µM*	-8.1	nt	nt	?
COc1cccc(NC(=O)c2nnn(Cc3cccc(C(F)(F)F)c3)c2N)c1	nt	nt	19.9	?	2.1%[46.1 µM]	nt
COc1cc(Cl)cc(/C=N\NC(=O)c2ccc3c(c2)OCO3)c1O	nt	nt	-60.4*	nt	nt	nt
CCOC(=O)/C=C1\CN(Cc2cc(OC)c(OC)c(OC)c2)S(=O)(=O)c2ccccc21	?	?	?	nt	nt	3.16µM*
COc1ccc(NC(=O)c2noc3c2CCC3)cc1	nt	-15.7%	53.4	?	?	7.8%
COc1cc(OC)nc(Nc2nc(C(N)Cc3ccc(F)cc3)cs2)n1 (stereo not drawn)	nt	nt	-12.7	nt	nt	nt
COc1nc(-c2ccccc2)ncc1S(=O)(=O)c1ccccc1	?	?	14.2	-3.1%	-17.7%	?
CCc1ccc(S(=O)(=O)c2nnn3c2nc(NC2CCCC2)c2sccc23)cc1	nt	nt	30.7	nt	-7.4%[46.1 µM]	nt
c1ccc2c(c1)ncn2CCCOc1ccc2c(c1)CCC2	13.1µM*	nt	-11.3	?	?	?
COc1ccc(-n2c(O)c(C=Nc3ccccc3)c3ccccc3c2=O)cc1	-7.5%	-3.0%	?	?	?	-5.2%
O=C(Nc1ncc([N+](=O)[O-])s1)c1cccc([N+](=O)[O-])c1	0.0%	-45.3%	-99.3*	nt	nt	?
COc1cc(OC)cc(C(=O)NC(c2ccccc2)c2ccccc2)c1	11.7µM*	?	-24.9	nt	nt	-7.1%
COc1ccccc1CCNC(=O)CCSc1nc(-c2ccco2)cc(C(F)(F)F)n1	-1.2%	8.28µM*	-35.1	?	-12.3%	?
O=C(c1ccc(Cl)cc1)c1c[nH]c(C(=O)NNc2ccccc2)c1	24.5%	6.5%	-18.9	?	14.1µM*	?
